Source: the supplement of paper PMC11001985
Unmarked numbers belong to inactive results.

Compound: C#CCNC(=O)CCSSCCC(=O)NCCc1ccc(C=O)c(C=O)c1
Assay: lysine labeling ratio R10:1 (500 µM / 50 µM probe), SILAC-ABPP in living cells; higher = lower intrinsic lysine reactivity toward the probe, active = 2 or less
Conditions: HeLa; probe concentrations 500 vs 50 µM
Outline: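 With forward and reverse label swaps, light and heavy SILAC HeLa cells, alive and in PBS at room temperature, were exposed to either 500 µM or 50 µM of an alkyne-tagged lysine probe bearing a disulfide link. After mixing, lysates were clicked to biotin-azide, cut with trypsin, pulled down on neutravidin, freed with DTT, alkylated and analysed on a TIMS-TOF Pro by LC-MS/MS. The per-lysine value R is the median over forward and reverse replicates of the filtered median high-probe/low-probe MS1 peptide ratio. It is capped at 20.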

Chain of UniProt P47756 (P47756 whole entry): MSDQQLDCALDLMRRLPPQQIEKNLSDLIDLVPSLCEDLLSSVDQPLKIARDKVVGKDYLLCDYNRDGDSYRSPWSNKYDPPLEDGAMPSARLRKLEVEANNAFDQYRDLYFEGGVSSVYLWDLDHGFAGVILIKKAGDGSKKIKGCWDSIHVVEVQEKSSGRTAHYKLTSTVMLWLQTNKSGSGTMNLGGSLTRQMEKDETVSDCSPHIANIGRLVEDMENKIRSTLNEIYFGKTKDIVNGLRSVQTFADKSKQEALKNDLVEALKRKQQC
Chain of UniProt P21333 (P21333 whole entry): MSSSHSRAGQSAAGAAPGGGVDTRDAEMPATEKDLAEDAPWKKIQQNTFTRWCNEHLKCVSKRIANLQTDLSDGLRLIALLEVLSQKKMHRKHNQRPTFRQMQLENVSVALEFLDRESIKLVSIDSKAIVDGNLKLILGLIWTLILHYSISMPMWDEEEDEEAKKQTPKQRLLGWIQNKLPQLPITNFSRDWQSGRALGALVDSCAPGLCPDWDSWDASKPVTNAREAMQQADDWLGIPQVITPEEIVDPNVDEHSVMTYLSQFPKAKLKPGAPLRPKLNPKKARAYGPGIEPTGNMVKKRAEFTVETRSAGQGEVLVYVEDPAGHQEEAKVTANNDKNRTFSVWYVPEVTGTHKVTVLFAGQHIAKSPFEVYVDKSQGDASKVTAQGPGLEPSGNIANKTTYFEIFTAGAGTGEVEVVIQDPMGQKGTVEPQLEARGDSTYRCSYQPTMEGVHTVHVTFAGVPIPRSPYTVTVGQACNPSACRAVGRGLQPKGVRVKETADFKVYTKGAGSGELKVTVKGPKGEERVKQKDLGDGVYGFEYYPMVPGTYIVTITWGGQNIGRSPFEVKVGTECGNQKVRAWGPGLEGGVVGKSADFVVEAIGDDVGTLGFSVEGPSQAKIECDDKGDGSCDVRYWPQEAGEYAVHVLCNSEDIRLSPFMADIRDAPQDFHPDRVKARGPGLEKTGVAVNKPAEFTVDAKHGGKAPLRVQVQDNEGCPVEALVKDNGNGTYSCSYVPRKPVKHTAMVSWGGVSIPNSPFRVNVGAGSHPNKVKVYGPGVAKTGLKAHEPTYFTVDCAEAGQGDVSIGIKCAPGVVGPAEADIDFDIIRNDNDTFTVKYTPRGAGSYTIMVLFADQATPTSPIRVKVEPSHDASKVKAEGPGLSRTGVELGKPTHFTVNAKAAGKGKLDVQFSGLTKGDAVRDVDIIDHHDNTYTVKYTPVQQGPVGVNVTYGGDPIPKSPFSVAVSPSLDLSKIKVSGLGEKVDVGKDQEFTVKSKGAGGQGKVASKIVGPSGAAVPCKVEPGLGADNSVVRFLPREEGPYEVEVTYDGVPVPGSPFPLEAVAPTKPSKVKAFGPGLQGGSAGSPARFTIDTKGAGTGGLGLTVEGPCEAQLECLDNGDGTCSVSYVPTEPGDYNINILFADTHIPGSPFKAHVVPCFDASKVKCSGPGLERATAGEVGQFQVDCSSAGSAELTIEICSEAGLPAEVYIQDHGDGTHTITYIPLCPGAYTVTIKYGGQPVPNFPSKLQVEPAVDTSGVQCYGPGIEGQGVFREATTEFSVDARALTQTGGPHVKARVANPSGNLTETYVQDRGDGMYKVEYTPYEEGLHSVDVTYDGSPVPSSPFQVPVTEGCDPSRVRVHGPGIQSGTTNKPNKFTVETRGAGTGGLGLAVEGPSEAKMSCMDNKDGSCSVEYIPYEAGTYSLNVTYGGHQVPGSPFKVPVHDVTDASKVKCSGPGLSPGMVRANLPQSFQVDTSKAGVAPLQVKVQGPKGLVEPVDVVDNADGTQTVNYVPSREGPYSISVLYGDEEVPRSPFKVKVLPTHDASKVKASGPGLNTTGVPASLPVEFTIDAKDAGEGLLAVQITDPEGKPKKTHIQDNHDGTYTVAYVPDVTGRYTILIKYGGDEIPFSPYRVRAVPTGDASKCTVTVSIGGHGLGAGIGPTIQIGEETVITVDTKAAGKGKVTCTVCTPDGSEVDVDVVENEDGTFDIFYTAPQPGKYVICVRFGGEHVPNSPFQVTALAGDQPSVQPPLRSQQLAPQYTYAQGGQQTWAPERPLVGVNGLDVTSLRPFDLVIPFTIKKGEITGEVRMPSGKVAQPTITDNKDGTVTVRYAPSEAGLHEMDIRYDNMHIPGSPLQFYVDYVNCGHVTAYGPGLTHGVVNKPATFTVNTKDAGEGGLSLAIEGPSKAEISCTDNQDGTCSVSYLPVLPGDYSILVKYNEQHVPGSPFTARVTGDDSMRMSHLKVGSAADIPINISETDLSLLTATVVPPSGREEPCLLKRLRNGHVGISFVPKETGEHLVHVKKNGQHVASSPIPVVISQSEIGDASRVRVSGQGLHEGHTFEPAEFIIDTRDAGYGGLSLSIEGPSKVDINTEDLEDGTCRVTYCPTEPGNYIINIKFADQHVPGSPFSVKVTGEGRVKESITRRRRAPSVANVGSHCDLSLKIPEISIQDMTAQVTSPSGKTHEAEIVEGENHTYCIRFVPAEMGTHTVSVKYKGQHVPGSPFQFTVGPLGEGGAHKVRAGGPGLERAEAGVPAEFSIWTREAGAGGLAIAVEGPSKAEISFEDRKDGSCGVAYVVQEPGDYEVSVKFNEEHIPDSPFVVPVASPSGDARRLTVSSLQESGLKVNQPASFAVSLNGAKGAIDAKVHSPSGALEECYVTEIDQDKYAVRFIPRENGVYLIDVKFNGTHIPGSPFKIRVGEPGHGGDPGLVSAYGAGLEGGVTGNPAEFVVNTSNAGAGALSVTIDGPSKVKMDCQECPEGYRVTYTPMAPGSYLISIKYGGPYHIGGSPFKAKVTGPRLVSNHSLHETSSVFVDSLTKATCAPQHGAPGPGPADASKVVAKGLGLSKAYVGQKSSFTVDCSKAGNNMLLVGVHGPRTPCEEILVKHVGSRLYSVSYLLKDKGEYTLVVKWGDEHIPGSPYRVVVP
Chain of UniProt O95864 (O95864 whole entry): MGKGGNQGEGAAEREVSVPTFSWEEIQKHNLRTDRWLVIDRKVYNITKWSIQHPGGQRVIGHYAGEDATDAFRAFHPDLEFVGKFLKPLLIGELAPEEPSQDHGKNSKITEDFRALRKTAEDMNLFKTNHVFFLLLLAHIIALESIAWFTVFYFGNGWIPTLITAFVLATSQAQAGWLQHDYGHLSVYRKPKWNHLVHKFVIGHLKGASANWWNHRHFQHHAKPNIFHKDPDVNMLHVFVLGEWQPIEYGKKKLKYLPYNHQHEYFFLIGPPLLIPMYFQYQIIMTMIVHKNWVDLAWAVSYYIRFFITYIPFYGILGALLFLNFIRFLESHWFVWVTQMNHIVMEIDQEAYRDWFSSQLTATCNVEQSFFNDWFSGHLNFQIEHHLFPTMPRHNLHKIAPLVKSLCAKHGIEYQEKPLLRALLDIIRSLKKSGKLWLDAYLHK
Chain of UniProt Q04446 (Q04446 whole entry): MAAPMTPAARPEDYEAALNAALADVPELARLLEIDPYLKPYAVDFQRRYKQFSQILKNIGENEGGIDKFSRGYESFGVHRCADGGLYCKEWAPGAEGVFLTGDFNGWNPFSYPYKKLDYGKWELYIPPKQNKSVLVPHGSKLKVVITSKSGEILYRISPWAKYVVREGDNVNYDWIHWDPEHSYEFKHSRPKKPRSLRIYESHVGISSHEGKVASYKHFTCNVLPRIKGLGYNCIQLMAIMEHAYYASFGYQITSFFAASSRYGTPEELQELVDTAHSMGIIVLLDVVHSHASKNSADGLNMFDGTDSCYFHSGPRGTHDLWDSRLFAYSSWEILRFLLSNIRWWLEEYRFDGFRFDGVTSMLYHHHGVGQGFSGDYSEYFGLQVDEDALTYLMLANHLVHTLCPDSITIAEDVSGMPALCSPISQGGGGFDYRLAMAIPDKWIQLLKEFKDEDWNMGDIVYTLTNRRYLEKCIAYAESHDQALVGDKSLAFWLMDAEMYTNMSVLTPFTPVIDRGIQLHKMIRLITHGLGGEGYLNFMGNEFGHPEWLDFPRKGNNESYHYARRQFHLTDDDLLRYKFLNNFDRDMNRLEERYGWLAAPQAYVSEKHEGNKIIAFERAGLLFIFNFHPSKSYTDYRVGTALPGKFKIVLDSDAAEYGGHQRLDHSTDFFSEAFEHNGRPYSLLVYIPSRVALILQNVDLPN
Chain of UniProt P48047 (P48047 whole entry): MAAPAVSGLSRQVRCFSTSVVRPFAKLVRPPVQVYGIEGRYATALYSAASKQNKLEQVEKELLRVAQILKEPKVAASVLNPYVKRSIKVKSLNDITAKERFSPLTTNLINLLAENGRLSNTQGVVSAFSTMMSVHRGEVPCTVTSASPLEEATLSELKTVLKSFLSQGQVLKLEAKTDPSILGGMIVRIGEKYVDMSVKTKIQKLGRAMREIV
Chain of UniProt P50454 (P50454 whole entry): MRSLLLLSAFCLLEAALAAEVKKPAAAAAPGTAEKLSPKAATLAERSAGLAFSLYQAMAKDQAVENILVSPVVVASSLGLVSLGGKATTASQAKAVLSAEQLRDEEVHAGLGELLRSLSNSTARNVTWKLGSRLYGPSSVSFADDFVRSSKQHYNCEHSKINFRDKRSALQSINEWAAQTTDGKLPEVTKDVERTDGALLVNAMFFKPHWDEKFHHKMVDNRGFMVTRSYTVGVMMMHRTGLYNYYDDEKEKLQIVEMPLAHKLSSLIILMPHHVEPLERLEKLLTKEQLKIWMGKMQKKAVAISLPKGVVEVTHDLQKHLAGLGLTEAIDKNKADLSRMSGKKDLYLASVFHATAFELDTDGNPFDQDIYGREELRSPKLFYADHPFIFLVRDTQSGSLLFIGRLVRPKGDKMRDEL
Chain of UniProt Q9NV96 (Q9NV96 whole entry): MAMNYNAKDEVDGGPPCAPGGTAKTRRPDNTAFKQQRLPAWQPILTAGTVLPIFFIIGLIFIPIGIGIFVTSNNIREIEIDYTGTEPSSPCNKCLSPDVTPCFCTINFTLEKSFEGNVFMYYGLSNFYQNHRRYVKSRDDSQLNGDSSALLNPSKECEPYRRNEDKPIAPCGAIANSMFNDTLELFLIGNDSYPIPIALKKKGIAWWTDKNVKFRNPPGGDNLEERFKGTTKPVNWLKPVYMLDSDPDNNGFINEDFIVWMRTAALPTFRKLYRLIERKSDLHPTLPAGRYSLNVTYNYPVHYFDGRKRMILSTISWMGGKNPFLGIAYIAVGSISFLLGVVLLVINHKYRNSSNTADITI

Target | lysine labeling ratio R10:1
TFRC (lysine site: K344) (UniProt P02786) | 9.15
UniProt Q12884 (lysine site: K591) | 1.95 (active)
TMEM30A (lysine site: K279) (UniProt Q9NV96) | 1.73 (active)
DSG2 (lysine site: K406) (UniProt Q14126) | 3.75
ITGA3 (lysine site: K100) (UniProt P26006) | 2.42
UniProt Q15149 (lysine site: K3968) | 2.71
UniProt P48047 (lysine site: K84) | 4.75
UniProt P05787 (lysine site: K464) | 5.11
HEG1 (lysine site: K1075) (UniProt Q9ULI3) | 3.38
GPI (lysine site: K12) (UniProt P06744) | 0.867 (active)
CSPG4 (lysine site: K465) (UniProt Q6UVK1) | 1.56 (active)
EDIL3 (lysine site: K106) (UniProt O43854) | 2.57
NOTCH2 (lysine site: K1058) (UniProt Q04721) | 1.5 (active)
COL5A1 (lysine site: K1708) (UniProt P20908) | 1.7 (active)
FAT4 (lysine site: K3828) (UniProt Q6V0I7) | 5.8
WNT5A (lysine site: K348) (UniProt P41221) | 1.98 (active)
UniProt P62899 (lysine site: K70) | 12.9
FLNA (lysine site: K876) (UniProt P21333) | 4.23
SERPINH1 (lysine site: K39) (UniProt P50454) | 5.74
LAMC1 (lysine site: K1354) (UniProt P11047) | 1.67 (active)

Target | lysine labeling ratio R10:1
FADS2 (lysine site: K108) (UniProt O95864) | 1.75 (active)
FRAS1 (lysine site: K1164) (UniProt Q86XX4) | 1.34 (active)
KRT18 (lysine site: K119) (UniProt P05783) | 6.22
UniProt Q7L592 (lysine site: K72) | 0.87 (active)
CD58 (lysine site: K167) (UniProt P19256) | 2.06
RPS3A (lysine site: K63) (UniProt P61247) | 1.79 (active)
HSPG2 (lysine site: K1414) (UniProt P98160) | 1.42 (active)
PA2G4 (lysine site: K238) (UniProt Q9UQ80) | 1.53 (active)
UniProt P08727 (lysine site: K265) | 3.48
ITGA1 (lysine site: K563) (UniProt P56199) | 5.65
ITGAV (lysine site: K446) (UniProt P06756) | 2.59
GBE1 (lysine site: K554) (UniProt Q04446) | 0.937 (active)
LRP1 (lysine site: K458) (UniProt Q07954) | 2.56
CAPZB (lysine site: K95) (UniProt P47756) | 3.24
P4HB (lysine site: K71) (UniProt P07237) | 7.22
EPHA2 (lysine site: K441) (UniProt P29317) | 7.45
KTN1 (lysine site: K617) (UniProt Q86UP2) | 1.17 (active)
IGSF3 (lysine site: K888) (UniProt O75054) | 4.12
THBS1 (lysine site: K919) (UniProt P07996) | 1.72 (active)
MARS (lysine site: K726) (UniProt P56192) | 0.748 (active)
